# Laboratory results taken from the supplement of paper PMC8975748.
# Structures can show the parent of a compound that is named as a salt. ± gives the standard deviation of the averaged measurements.
# Experiments:
# [1] = system: Saccharomyces cerevisiae BY4741 SeMeCo community; assay: mean cell size (pixel area) (pixels); higher = larger cells; conditions: 10 µM; 24 h; SM minimal medium
# In short: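 Mean cell pixel area per well was determined by automated confocal microscopy with Harmony analysis of paraformaldehyde-fixed cells. The cells, a Saccharomyces cerevisiae BY4741 community of four plasmids that each complement one auxotrophy and carry a fluorescent marker, were incubated for 24 h with drug at a final 10 µM in SM medium in 384-well plates. Numbers are averaged over 3 replicates. Same SeMeCo high-content imaging drug screen: Selleck FDA-approved drugs at 10 µM, 24 h in SM medium, 384-well plates, 3 replicates.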
# [2] = system: Saccharomyces cerevisiae BY4741 SeMeCo community; assay: z-score of prototroph abundance vs DMSO median; higher = larger share of this subpopulation than in DMSO controls; conditions: 10 µM; 24 h; SM minimal medium; subpopulation (auxotrophy): Prototroph
# In short: (§1)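 Scoring was based on each subpopulation's abundance, expressed as a z-score against the vehicle-well median. A Saccharomyces cerevisiae BY4741 community with four plasmids, each restoring one auxotrophy and encoding a distinct fluorescent protein, was pre-grown overnight to OD600 1.0, diluted to 0.3, and added at 70 µl to 384-well plates acoustically predosed with library drugs (10 µM final). It then grew 24 h in minimal SM medium before paraformaldehyde fixation and automated confocal microscopy, with single-auxotroph fluorescent strains setting thresholds and autofluorescence correction.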
# [3] = system: Saccharomyces cerevisiae BY4741 SeMeCo community; assay: z-score of subpopulation abundance vs DMSO median, subpopulation auxotrophic for M; higher = larger share of this subpopulation than in DMSO controls; conditions: 10 µM; 24 h; SM minimal medium; subpopulation (auxotrophy): M
# In short: as §1
# [4] = system: Saccharomyces cerevisiae BY4741 SeMeCo community; assay: z-score of subpopulation abundance vs DMSO median, subpopulation auxotrophic for L; higher = larger share of this subpopulation than in DMSO controls; conditions: 10 µM; 24 h; SM minimal medium; subpopulation (auxotrophy): L
# In short: as §1
# [5] = system: Saccharomyces cerevisiae BY4741 SeMeCo community; assay: z-score of subpopulation abundance vs DMSO median, subpopulation auxotrophic for U; higher = larger share of this subpopulation than in DMSO controls; conditions: 10 µM; 24 h; SM minimal medium; subpopulation (auxotrophy): U
# In short: as §1
# [6] = system: Saccharomyces cerevisiae BY4741 SeMeCo community; assay: z-score of subpopulation abundance vs DMSO median, subpopulation auxotrophic for H; higher = larger share of this subpopulation than in DMSO controls; conditions: 10 µM; 24 h; SM minimal medium; subpopulation (auxotrophy): H
# In short: as §1
# [7] = system: Saccharomyces cerevisiae BY4741 SeMeCo community; assay: z-score of subpopulation abundance vs DMSO median, subpopulation auxotrophic for LU; higher = larger share of this subpopulation than in DMSO controls; conditions: 10 µM; 24 h; SM minimal medium; subpopulation (auxotrophy): LU
# In short: as §1
# [8] = system: Saccharomyces cerevisiae BY4741 SeMeCo community; assay: z-score of subpopulation abundance vs DMSO median, subpopulation auxotrophic for LM; higher = larger share of this subpopulation than in DMSO controls; conditions: 10 µM; 24 h; SM minimal medium; subpopulation (auxotrophy): LM
# In short: as §1
# [9] = system: Saccharomyces cerevisiae BY4741 SeMeCo community; assay: z-score of subpopulation abundance vs DMSO median, subpopulation auxotrophic for HU; higher = larger share of this subpopulation than in DMSO controls; conditions: 10 µM; 24 h; SM minimal medium; subpopulation (auxotrophy): HU
# In short: as §1
# [10] = system: Saccharomyces cerevisiae BY4741 SeMeCo community; assay: z-score of subpopulation abundance vs DMSO median, subpopulation auxotrophic for UM; higher = larger share of this subpopulation than in DMSO controls; conditions: 10 µM; 24 h; SM minimal medium; subpopulation (auxotrophy): UM
# In short: as §1
# [11] = system: Saccharomyces cerevisiae BY4741 SeMeCo community; assay: z-score of subpopulation abundance vs DMSO median, subpopulation auxotrophic for HLU; higher = larger share of this subpopulation than in DMSO controls; conditions: 10 µM; 24 h; SM minimal medium; subpopulation (auxotrophy): HLU
# In short: as §1
# [12] = system: Saccharomyces cerevisiae BY4741 SeMeCo community; assay: z-score of subpopulation abundance vs DMSO median, subpopulation auxotrophic for HLM; higher = larger share of this subpopulation than in DMSO controls; conditions: 10 µM; 24 h; SM minimal medium; subpopulation (auxotrophy): HLM
# In short: as §1
# [13] = system: Saccharomyces cerevisiae BY4741 SeMeCo community; assay: z-score of subpopulation abundance vs DMSO median, subpopulation auxotrophic for LUM; higher = larger share of this subpopulation than in DMSO controls; conditions: 10 µM; 24 h; SM minimal medium; subpopulation (auxotrophy): LUM
# In short: as §1
# [14] = system: Saccharomyces cerevisiae BY4741 SeMeCo community; assay: z-score of subpopulation abundance vs DMSO median, subpopulation auxotrophic for HM; higher = larger share of this subpopulation than in DMSO controls; conditions: 10 µM; 24 h; SM minimal medium; subpopulation (auxotrophy): HM
# In short: as §1
# [15] = system: Saccharomyces cerevisiae BY4741 SeMeCo community; assay: z-score of subpopulation abundance vs DMSO median, subpopulation auxotrophic for HL; higher = larger share of this subpopulation than in DMSO controls; conditions: 10 µM; 24 h; SM minimal medium; subpopulation (auxotrophy): HL
# In short: as §1
# [16] = system: Saccharomyces cerevisiae BY4741 SeMeCo community; assay: z-score of subpopulation abundance vs DMSO median, subpopulation auxotrophic for HLUM; higher = larger share of this subpopulation than in DMSO controls; conditions: 10 µM; 24 h; SM minimal medium; subpopulation (auxotrophy): HLUM
# In short: as §1
smiles,measurement,setting,value
Cc1c(C(N)=O)cc([N+](=O)[O-])cc1[N+](=O)[O-] [Dinitolmide],mean cell size,[1],12.4 ± 0.22
same,z-score of prototroph abundance,[2],-0.01
same,z-score of subpopulation abundance,[3],-0.14
same,z-score of subpopulation abundance,[4],0.45
same,z-score of subpopulation abundance,[5],0.48
same,z-score of subpopulation abundance,[6],-0.33
same,z-score of subpopulation abundance,[7],1.05
same,z-score of subpopulation abundance,[8],0.46
same,z-score of subpopulation abundance,[9],0.78
same,z-score of subpopulation abundance,[10],0.34
same,z-score of subpopulation abundance,[11],-0.18
same,z-score of subpopulation abundance,[12],-0.3
same,z-score of subpopulation abundance,[13],-0.13
OCCN1CCN(CC/C=C2/c3ccccc3Sc3ccc(C(F)(F)F)cc32)CC1 [Flupenthixol dihydrochloride],mean cell size,[1],12.24 ± 0.076
same,z-score of subpopulation abundance,[3],-0.29
same,z-score of subpopulation abundance,[4],1.34
same,z-score of subpopulation abundance,[6],0.73
same,z-score of subpopulation abundance,[7],0.47
same,z-score of subpopulation abundance,[8],0.75
same,z-score of subpopulation abundance,[14],0.47
same,z-score of subpopulation abundance,[10],-0.35
same,z-score of subpopulation abundance,[15],0.88
same,z-score of subpopulation abundance,[11],0.47
same,z-score of subpopulation abundance,[12],0.33
same,z-score of subpopulation abundance,[13],0.65
same,z-score of subpopulation abundance,[16],-0.47
OCCOc1ccc(/C(=C(/CCCl)c2ccccc2)c2ccccc2)cc1 [Ospemifene],mean cell size,[1],12.7 ± 0.24
same,z-score of prototroph abundance,[2],0.59
same,z-score of subpopulation abundance,[3],0.43
same,z-score of subpopulation abundance,[4],-0.6
same,z-score of subpopulation abundance,[5],-0.86
same,z-score of subpopulation abundance,[6],0.74
same,z-score of subpopulation abundance,[7],-1.59
same,z-score of subpopulation abundance,[8],-0.34
same,z-score of subpopulation abundance,[14],1.37
same,z-score of subpopulation abundance,[9],-0.18
same,z-score of subpopulation abundance,[10],-0.91
same,z-score of subpopulation abundance,[15],0.7
same,z-score of subpopulation abundance,[11],0.94
same,z-score of subpopulation abundance,[12],-0.21
same,z-score of subpopulation abundance,[13],-0.52
same,z-score of subpopulation abundance,[16],-0.5
O=c1[nH]cnc2c1ncn2[C@@H]1O[C@H](CO)[C@@H](O)[C@H]1O [Isoprinosine],mean cell size,[1],12 ± 0.19
same,z-score of prototroph abundance,[2],0.72
same,z-score of subpopulation abundance,[3],-0.21
same,z-score of subpopulation abundance,[4],-0.33
same,z-score of subpopulation abundance,[5],-0.71
same,z-score of subpopulation abundance,[6],0.09
same,z-score of subpopulation abundance,[7],-1.21
same,z-score of subpopulation abundance,[8],0
same,z-score of subpopulation abundance,[14],-0.53
same,z-score of subpopulation abundance,[10],-0.74
same,z-score of subpopulation abundance,[11],-0.46
same,z-score of subpopulation abundance,[12],-0.33
same,z-score of subpopulation abundance,[16],-0.65
CCCCCCCCCC(=O)N[C@@H](Cc1c[nH]c2ccccc12)C(=O)N[C@H](CC(N)=O)C(=O)N[C@@H](CC(=O)O)C(=O)N[C@@H]1C(=O)NCC(=O)N[C@@H](CCCN)C(=O)N[C@@H](CC(=O)O)C(=O)N[C@H](C)C(=O)N[C@@H](CC(=O)O)C(=O)NCC(=O)N[C@H](CO)C(=O)N[C@@H]([C@H](C)CC(=O)O)C(=O)N[C@@H](CC(=O)c2ccccc2N)C(=O)O[C@@H]1C [Daptomycin],mean cell size,[1],12.2 ± 0.16
same,z-score of prototroph abundance,[2],-0.94
same,z-score of subpopulation abundance,[3],0.17
same,z-score of subpopulation abundance,[4],0.51
same,z-score of subpopulation abundance,[5],-1.42
same,z-score of subpopulation abundance,[6],1.36
same,z-score of subpopulation abundance,[7],-0.76
same,z-score of subpopulation abundance,[8],1.51
same,z-score of subpopulation abundance,[14],1.93
same,z-score of subpopulation abundance,[9],0.29
same,z-score of subpopulation abundance,[10],-0.81
same,z-score of subpopulation abundance,[11],1.3
same,z-score of subpopulation abundance,[12],0.48
same,z-score of subpopulation abundance,[13],1.02
same,z-score of subpopulation abundance,[16],-0.99
O=C(NCCN1CCOCC1)c1ccc(Cl)cc1,mean cell size,[1],12.4 ± 0.22
same,z-score of prototroph abundance,[2],0.89
same,z-score of subpopulation abundance,[3],0.03
same,z-score of subpopulation abundance,[4],1.75
same,z-score of subpopulation abundance,[6],-0.65
same,z-score of subpopulation abundance,[7],0.18
same,z-score of subpopulation abundance,[8],1.06
same,z-score of subpopulation abundance,[14],-0.79
same,z-score of subpopulation abundance,[9],-1.32
same,z-score of subpopulation abundance,[10],-1.28
same,z-score of subpopulation abundance,[15],-0.31
same,z-score of subpopulation abundance,[11],0.17
same,z-score of subpopulation abundance,[12],-0.28
same,z-score of subpopulation abundance,[13],0.42
same,z-score of subpopulation abundance,[16],0.73
CO[C@H]1C[C@@H]2CC[C@@H](C)[C@@](O)(O2)C(=O)C(=O)N2CCCC[C@H]2C(=O)O[C@H]([C@H](C)C[C@@H]2CC[C@@H](O)[C@H](OC)C2)CC(=O)[C@H](C)/C=C(\C)[C@@H](O)[C@@H](OC)C(=O)[C@H](C)C[C@H](C)/C=C/C=C/C=C/1C [Rapamycin (Sirolimus)],mean cell size,[1],14.19 ± 0.085
same,z-score of prototroph abundance,[2],-18.4
same,z-score of subpopulation abundance,[3],-2.04
same,z-score of subpopulation abundance,[4],-1.39
same,z-score of subpopulation abundance,[5],3.85
same,z-score of subpopulation abundance,[6],14.3
same,z-score of subpopulation abundance,[7],3.56
same,z-score of subpopulation abundance,[8],5.67
same,z-score of subpopulation abundance,[14],21.4
same,z-score of subpopulation abundance,[9],29.9
same,z-score of subpopulation abundance,[10],13.7
same,z-score of subpopulation abundance,[15],13.8
same,z-score of subpopulation abundance,[11],21
same,z-score of subpopulation abundance,[12],16
same,z-score of subpopulation abundance,[13],11.9
